Lmaj promast: Leishmania major promastigote growth inhibition | Leishmania major promastigotes, resazurin fluorescence viability | 9% of 200,000 active | AID 1063 | inhibition, % at 10 µM; in the data active = inhibition above about 50%;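 note: promastigotes grown with compound for 44 hours at 28 °C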
Arbovirus inh: arbovirus infection inhibition. AID 1251. inhibition, % at 10 µM. 0.37% of 200,000 active. arbovirus infection cell-based antiviral screen; in the data active = inhibition above about 30%
WT yeast gro inh: growth inhibition of WT yeast, mitochondrial fusion screen; inhibition, % at 10 µM; mitochondrial fusion phenotypic screen, WT strain; AID 1362; 2.1% of 190,000 active; in the data active = inhibition above about 58%; tested in S. cerevisiae
CHOP inhibitor: CHOP inhibition in unfolded protein response; CHO-K1 CHOP-promoter luciferase, tunicamycin-induced, 15-18 h; inhibition, % at 10 µM; 3.8% of 220,000 active; AID 2732;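 active = compounds that reduced the stress-induced luciferase reporter signal by more than about 70% of percent inhibition, limit read from the data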;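 note: 0% = tunicamycin plus vehicle and 100% = wells without tunicamycin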
Starred values were filed as active, the others as inactive; nt = not tested or not shown. This is a sample that favours compounds with a hit; in the whole collection about 12% have one here.

SMILES | Lmaj promast | Arbovirus inh | WT yeast gro inh | CHOP inhibitor
CC(C)Cn1c(/C=C/c2ccco2)nc2ccccc21 | 61* | 5 | 30 | -15
O=C(c1ccccc1NS(=O)(=O)c1cccc(C(F)(F)F)c1)N1CCc2ccccc21 | 66* | 5 | 20 | 50
COc1ccc(C(O)(c2ccccc2OC)C(CN2CCOCC2)c2ccccc2)cc1 (stereo not given) | 22 | -1 | -5 | 0
CCn1c(SCC(=O)Nc2cc(C)on2)nnc1-c1ccc(S(=O)(=O)N2CCCC2)cc1 | 69* | -1 | 5 | 11
Cc1ccc(S(=O)(=O)Oc2ccc3c(c2)O/C(=C\c2cccnc2)C3=O)cc1 | 11 | 2 | 6 | 78*
N=c1c2c(n(Cc3ccc(F)cc3)c3c1CCC3)CCC2 | 100* | 10 | 66* | 4
CCOC(=O)c1c(-c2ccc(C)cc2)csc1NC(=O)CCN1CCOCC1 | 97* | 26 | 36 | 36
CN(C)c1ccc(/C=N/NC(=O)C2COc3ccccc3O2)o1 (stereo not given) | -6 | -4 | -9 | -5
COc1ccccc1Nc1nc(-c2sc(NC(=O)c3ccc([N+](=O)[O-])cc3)nc2C)cs1 | 5 | -5 | 16 | 41
Cc1cc(C(=O)CSc2nnc(-c3cccs3)o2)c(C)n1-c1ccccc1 | 0 | 25 | 7 | nt
COc1cc(OC)c(N(C)S(=O)(=O)c2cccc(C(=O)OCC(=O)c3c[nH]c4ccccc34)c2)cc1Cl | 97* | -4 | 15 | 66
O=C(/C=C/c1cccc(F)c1)N1CCN(c2ccccn2)CC1 | nt | nt | nt | -10
COCC(=O)N(C)c1nnc(-c2cnccn2)s1 | 0 | -2 | 2 | 2
CCOc1ccc(-n2c(SCC(=O)Nc3cc(C)on3)nnc2-c2c[nH]c3ccccc23)cc1 | 10 | 11 | 63* | 14
Cc1ccc2[nH]c(=O)c(CN(CCCN3CCOCC3)Cc3nnnn3C3CCCC3)cc2c1 | 4 | 5 | -17 | -3
OCC1(CCOc2ccccc2)CCN(C2Cc3ccccc3C2)CC1 | 88* | -3 | 9 | 0
CCc1ccc2[nH]c(=O)c(C(c3nnnn3CC3CCCO3)N3CCCc4ccccc43)cc2c1 (stereo not given) | 18 | 0 | 20 | 84*
CC1(C)OC(=O)C(=Cc2ccc(-c3ccc(S(N)(=O)=O)cc3)o2)C(=O)O1 | 3 | 4 | -13 | 100*
COCc1cc([C@@H]2C[C@H]3CN(c4ccccc4)C(=O)[C@]34CCCN24)ccc1OC | 1 | -10 | 6 | 53
C=CCN1C(=Nc2cccnc2)SCC1(O)c1ccc(C)cc1 (stereo not given) | 61* | 1 | 21 | nt
COc1ccc(C(=O)NCc2ccc(-n3cccc3)cc2)cc1OC | 3 | -3 | 10 | 6
CCc1ccc(-n2cccc2/C=C2/C(=N)N3C(=NC2=O)SN=C3S(C)(=O)=O)cc1 | -11 | 17 | 10 | -4
CC(C)(C)NC(=O)CSc1nc2scc(-c3ccccc3)c2c(=O)[nH]1 | 36 | 24 | 8 | 9
O=C(Cc1ccc(Br)cc1)N1CCN(c2ccc(F)cc2)CC1 | 3 | 20 | 22 | 23
CCn1c(-c2cc(-c3cc(C)ccc3C)nc3ccccc23)n[nH]c1=S | 8 | 6 | -4 | 3
SMILES | Lmaj promast | Arbovirus inh | WT yeast gro inh | CHOP inhibitor
CCOC(=O)c1c(C(F)(F)C(F)(F)C(F)(F)C(F)(F)F)n[nH]c1C | 1 | 8 | 0 | 82*
CC(C)n1nnnc1SCC(=O)Nc1ccccc1N1CCOCC1 | nt | 0 | -10 | 24
COC(=O)C1=C(C)NC(C)=C(C(=O)OC)C1C(=O)OCC(=O)N1c2ccccc2CC1C (stereo not given) | -4 | -4 | -2 | 15
CCOC(=O)N1CCC(N(CCN(C)C)C(=S)Nc2cccc(OC)c2)CC1 | 6 | 1 | 1 | -6
Cc1ccc(CS(=O)(=O)c2ccc(C(=O)N3CCCCC3)cc2[N+](=O)[O-])cc1 | 2 | 2 | -4 | 5
O=C(/C=C/c1ccco1)N(Cc1ccc(Cl)cc1)C1CCS(=O)(=O)C1 (stereo not given) | nt | nt | nt | -2
Cc1c(C#N)c(N)nc2c3c(sc12)NC(=O)CC3c1ccc(Cl)cc1 (stereo not given) | 31 | -24 | -5 | 101*
Cc1cccc2sc(NNC(=O)c3ccc(S(=O)(=O)N4CCc5ccccc5C4)cc3)nc12 | 99* | -34 | -11 | 24
CC(C)N1C(=O)S/C(=C/c2ccc3c(c2)n(C)c(=O)n3C)C1=O | 19 | -13 | -5 | -42
COc1cc(Cl)ccc1NC(=S)N(CCCN1CCOCC1)Cc1cn(C)c2ccccc12 | 89* | -8 | 12 | -7
CN1N=C(c2ccc(Cl)cc2)CC(c2ccc(Cl)cc2)C1=O (stereo not given) | 30 | -15 | 65* | 24
CC(C)N(C(=O)COC(=O)[C@@H]1CC(O)CN1S(=O)(=O)c1ccc(C(C)(C)C)cc1)C(C)C (stereo not given in full) | 5 | 5 | 12 | -3
O=S(=O)(NC1CCCC1)c1ccc(S(=O)(=O)N2CCCN(Cc3ccccc3)C2)cc1 | 84* | -28 | -10 | 36
